Holding throughout (test): PBM binding z-score (relative to random genomic background probes); higher = stronger binding; sequences stand for … in GC…GCGATTGACAGCGTAGAATGAAGG
Assay [1] deals with FXR:RXRa (NR concentration 270 nM, RXRa partner concentration 90 nM). The method, boiled down: (§1)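 The probes on custom Agilent 4×180K protein-binding microarrays were double-stranded, with 34-nt variable regions bearing direct-repeat seeds, single-nucleotide variants, half-site ablations and random human genomic background sequences. Incubation lasted 1 h with ligand-free nuclear receptor dimers in PBS pH 7.4, 2% milk, 0.02% Triton X-100, 1 mM DTT, 0.2 mg/mL BSA and 0.4 mg/ml salmon testes DNA. Antibodies against each partner (one per run) detected bound dimers, and fluorescence scans were regression-normalized. Binding z-scores take the random background probes as reference.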

Assay [2] deals with LXRa:RXRa (NR concentration 270 nM, RXRa partner concentration 90 nM). The method, boiled down: as §1
The subject of assay [3] is LXRa homodimer (NR concentration 270 nM). The method, boiled down: as §1
Assay [4] has as its system LXRb:RXRa (NR concentration 270 nM, RXRa partner concentration 90 nM). The method, boiled down:
as §1

The test system of assay [5] is LXRb homodimer (NR concentration 270 nM). The method, boiled down:
as §1

For assay [6], the system named is PPARa:RXRa (NR concentration 270 nM, RXRa partner concentration 90 nM). The method, boiled down: as §1
In assay [7] the test system is PPARg:RXRa (NR concentration 180 nM, RXRa partner concentration 90 nM). The method, boiled down:
as §1

The test system of assay [8] is PPARg:RXRa 270nM:90nM, anti-RXR (NR concentration 270 nM, RXRa partner concentration 90 nM). The method, boiled down: as §1
The subject of assay [9] is PPARg:RXRa 30nM:10nM, anti-RXR (NR concentration 30 nM, RXRa partner concentration 10 nM). The method, boiled down:
as §1

Assay [10] relates to PPARg:RXRa 90nM:30nM, anti-RXR (NR concentration 90 nM, RXRa partner concentration 30 nM). The method, boiled down: as §1

GCTAGCAGGCCATTTGGGTTACTCAATGACGGGC: the PBM binding z-score is -0.367 in assay [1]; -0.587 in assay [2]; -0.387 in assay [3]; -0.709 in assay [4]; -0.959 in assay [5]; 0.0439 in assay [6]. Moreover, the PBM binding z-score in assay [7] was 0.457; in assay [8] it was -0.378; in [9] it was -0.68; in assay [10], -0.152.

For the sequence CCTACTAGGCCACGAAAGGTCATTGATTCAGTGA, the PBM binding z-score was determined as 4.02 in [1]; 5.66 in assay [2]; 5.5 in assay [3]; 4.32 in assay [4]; 0.558 in assay [5]; 4.84 in assay [6]. Besides, the PBM binding z-score in assay [7] came to 5.77; in [8], 5.3; in assay [9], 2.35; in assay [10], 4.43.

As for GCAGACAGGTGAAACGAAGGTAACTCAGGGTGGC, the PBM binding z-score is 0.0182 in [1]; 0.296 in [2]; -0.444 in assay [3]; 0.0431 in [4]; -1.08 in assay [5]; 0.924 in [6]. The PBM binding z-score in assay [7] is 0.836; in assay [8], 0.16; in assay [9], -0.263; in assay [10], -0.133.

Turning to AGTCAAAGTTCACTAGATAACGTAAGATTCAGCT, the PBM binding z-score in assay [1] was determined as 4.55; in assay [2], 4.91; in assay [3], 2.72; in [4] it was 2.91; in assay [5], 1.04; in [6], 3.97. The PBM binding z-score in assay [7] stood at 5.54; in assay [8], 5.7; in assay [9], 2.23; in assay [10], 4.53.

Consider GCATATAGGTAATACAAGGAGAAAGTCCGATTGT, for which the PBM binding z-score is 0.156 in assay [1]; -0.0258 in [2]; -0.258 in assay [3]; -0.357 in assay [4]; -0.633 in [5]; 0.37 in [6]. The PBM binding z-score in [7] amounted to 1.06; in assay [8], 0.421; in [9] it was 0.217; in assay [10] it was 0.104.

On to GCGACCGGGGCAAAGCAGGTTACCATAAGGTTGG, for which the PBM binding z-score in assay [1] was 0.264; in assay [2], 0.812; in [3] it was -0.366; in assay [4], 0.0322; in assay [5] it was -1.28; in assay [6], 1.42. Moreover, the PBM binding z-score was 0.709 in assay [7], 0.611 in assay [8], -0.666 in [9] and -0.143 in assay [10].

Turning to ACTATTAGTCGAGACGAGGGCAACCGATAGGTTG, the PBM binding z-score in [1] was -0.123; in assay [2], -0.246; in assay [3], -0.369; in [4], -0.122; in [5] it was -0.111; in assay [6], 0.186. For the same sequence, the PBM binding z-score was found to be 0.668 in [7], 0.119 in assay [8], 0.0913 in assay [9] and 0.381 in [10].

For the sequence GGAACGAGGGCGTTCGAGTTGATAGCATGGCGAT, the PBM binding z-score in [1] was -0.0904; in assay [2], -0.232; in assay [3], -0.938; in assay [4], -0.656; in assay [5] it was -0.964; in assay [6], -0.0431. In addition, the PBM binding z-score in assay [7] was 0.127; in assay [8] it was -0.547; in assay [9], -0.579; in assay [10] it was -0.797.

Turning to CGAACTAGGTCAGGGACAGTGAATCTCCGCACGC, the PBM binding z-score was 1.19 in assay [1]; 0.726 in [2]; -0.107 in [3]; 0.458 in [4]; -0.639 in assay [5]; 3.59 in [6]. Moreover, the PBM binding z-score in assay [7] worked out at 5.89; in [8], 4.71; in [9], 2.38; in [10], 4.17.

With TAGCCTAGGTCAGATCGGACCAGTATACGCTATA, the PBM binding z-score in assay [1] is 1.36; in [2], 1.26; in [3], -0.219; in [4], 1.03; in [5], -0.138; in assay [6] it was 1.99. For the same sequence, the PBM binding z-score in assay [7] is 0.959; in assay [8], 0.981; in assay [9] it was -0.106; in [10] it was 0.213.

Turning to CCTAGCAAGCCAATCTGGGTCACTCAAGGCTTGA, the PBM binding z-score is 0.309 in assay [1]; 0.44 in assay [2]; -0.472 in assay [3]; 0.641 in [4]; -0.582 in assay [5]; 3.06 in [6]. Further, the PBM binding z-score is 1.85 in [7], 1.79 in assay [8], -0.259 in assay [9] and 0.994 in [10].

Regarding CCTACTGGGCCATCAGGTCATCGATATCAACGTT, the PBM binding z-score in assay [1] was 1.37; in assay [2] it was 1.07; in assay [3] it was 0.687; in [4] it was 1.38; in assay [5], -0.672; in [6] it was 2.79. Moreover, the PBM binding z-score in assay [7] came to 3.18; in [8] it was 3.65; in assay [9], 1.59; in assay [10] it was 3.22.

Source of the values: the supplement of paper PMC6555819.
